The text below walks through data of PubChem BioAssay.

Values joined by “and” are separate entries in the source; they are usually repeats but may differ in a detail not shown here. Equal entries are not always repeated. Active and inactive are the calls of the source. Unless noted, the rule behind the calls is not given here.

A short description of experiment [1]: compounds altering viability of human ES cells (AID 493140).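 Note: cells exposed to compounds for four days before counting.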 As to conditions: human embryonic stem cell survival screen; stronger effect = higher value.
The nature of experiment [2]: stimulators of insulin release from INS-1E, primary screen, cell-based, 5 mM glucose, NPC library (AID 1117329;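 active = compound raises insulin release from rat beta cells at 5 mM glucose, no numeric limit stated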). As to conditions: rat INS-1E insulin secretion, at 10 µM, stronger effect = higher value.
The nature of experiment [3]: growth inhibition of GSK3B-pretreated HCT116 cells – cell-based, CellTiter-Glo, 0.2 to 20 µM (AID 1117336;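 active = compounds lowering colon cancer cell viability after pretreatment blocking the GSK3B kinase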). As to conditions: HCT116 viability after GSK3B inhibitor, at 20 µM, stronger effect = higher value.
Experiment [4] can be described thus: inhibition of endothelial tube formation, primary screen, imaging, VEGF stimulated, CD31 staining, tube area, NPC library (AID 1117340;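 active = compound that reduces growth-factor-driven endothelial tube area in a mixed cell culture, no cutoff stated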). As to conditions: VEGF-stimulated ADSC/ECFC co-culture, at 10 µM, stronger effect = higher value.
A short description of experiment [5]: GLP1 release stimulators, primary, NCI-H716, NPC library (AID 1117341;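 active = compound raises GLP1 secretion from the human gut endocrine cells, with no numeric limit stated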). The settings on record: NCI-H716 cells, at 10 µM, stronger effect = higher value.
Experiment [6] in a line: HCT116 colon cancer cell growth inhibition, primary screen, CellTiter-Glo luminescence, NPC library (AID 1117342;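 active = compounds that lower survival of HCT116 colon cancer cells in the luminescence readout, no numeric limit stated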). As to conditions: at 20 µM (top of the series). On the technique in general: Cellular ATP, detected with luciferase, serves as a proxy for viable cell number.
Experiment [7] is described as follows: reduced SW480 viability measured with CellTiter-Glo, NPC library, primary (AID 1117343;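 active = compounds that lower viability of the colon cancer cells in the luminescence readout, with no numeric limit stated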). The settings on record: CellTiter-Glo luminescence; at 20 µM (top of the series) unless noted.
A short description of experiment [8]: NPC library primary testing for decreased DLD-1 cell viability via CellTiter-Glo (AID 1117346;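 active = compounds that lower survival of DLD-1 colon cancer cells in the luminescence readout, no cutoff given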). The settings on record: DLD-1 viability, CellTiter-Glo luminescence; at 20 µM (top of the series).
Experiment [9] concerns the target 6-phosphogluconate dehydrogenase, decarboxylating (Homo sapiens) (UniProt P52209). Nature of the experiment: inhibition of human phosphogluconate dehydrogenase – biochemical, recombinant enzyme, NADPH absorbance, primary screen (AID 1159550;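 active = at least 20% inhibition of 6-phosphogluconate dehydrogenase activity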). As to conditions: recombinant 6PGD, NADPH absorbance 341 nm; at 10 µM; stronger effect = higher value.
Experiment [10] in a line: modulation of C. elegans fzo-1 (AID 1259413).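 Note: fzo-1 mutant C. elegans worms in liquid wells.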 The settings on record: C. elegans fzo-1 modulator screen, mean read-out; stronger effect = higher value.
Experiment [11] in a line: EMT-state selective cytotoxicity in co-culture – imaging, PC-3E GFP, TEM4-18 mCherry, primary screen (AID 1345086;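 active = compounds killing one labelled cell type while sparing the other, by normalised counts and ratio limits, not self-fluorescent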;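 for all read-outs here: cells exposed to compound for 72 h before imaging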;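 for red/green cell ratio (normalised): normalised mesenchymal count divided by normalised epithelial count so high means epithelial killing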). As to conditions: PC-3E GFP / TEM4-18 mCherry co-culture, imaging cell counts, at 1 µM; for red/green cell ratio (normalised): actives lie on both sides, counts scaled to control wells, 1 = unselective.
Experiment [12] can be described thus: MELAS cybrid and Rieske KO viability enhancers – cell-based, MELAS cybrids, Rieske KO mouse fibroblasts, CellTiter-Glo, primary screen (AID 1508586;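 active = mean z-score across replicates of 1.96 or higher in either the MELAS or the Rieske mutant cell line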;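 note: z relative to plate mean and SD of compound and empty wells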). The settings on record: low glucose.
The target in experiment [13] is NAD(+) hydrolase SARM1 (Homo sapiens) (UniProt Q6SZW1). As to the kind of experiment: blocking NAD cleavage by SARM1 SAM-TIR – cell lysate, NAD-Glo luminescence (AID 1508614;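 active = compound whose remaining NAD level is above about 45 nM, limit read from the data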;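 note: higher remaining NAD means stronger inhibition of SARM1 NADase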). The settings on record: SAM-TIR HEK293T lysate NADase, at 1 µM, stronger effect = higher value.
The target of experiment [14] is Mitogen-activated protein kinase 7 (Homo sapiens) (UniProt Q13164). As to the kind of experiment: Gal4-ERK5 driven luciferase induction – cell-based, HTS, primary screen (AID 1508626;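 active = luciferase signal above three times the same-plate solvent-only control wells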;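 note: luciferase driven by Gal4-ERK5 fusion binding five Gal4 sites before minimal TATA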). As to conditions: HeLa Gal4-ERK5 transactivation, 18 h, at 5 µM, stronger effect = higher value.
Experiment [15] is described as follows: galactose survival enhancers in mitochondrial complex I cybrids – cell-based, galactose medium, ATP luminescence, primary screen (AID 1645843;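 active = z-score of at least 1.8 in each of two replicates, scored against plate mean and spread of sample wells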;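 note: positive z means more ATP and so rescue of galactose-driven cybrid death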). As to conditions: complex I mutant cybrid cells, 72 h, stronger effect = higher value.
Experiment [16] can be described thus: compounds altering Cy5-DNA-NS3h complex signal – biochemical, LOPAC1280, artefact control for HCV NS3 helicase inhibitor project (AID 687037). As to conditions: Cy5-DNA-NS3h complex fluorescence interference counterscreen. On the technique in general: The purpose of a counterscreen is to sort out artefacts and off-target activity.
The nature of experiment [17]: blockers of cellular phospholipid synthesis – cell-based, LOPAC library, screen 4, primary screen (AID 1347384). As to conditions: animal cells, phospholipid biosynthesis inhibition screen; at 10 µM.
Experiment [18] in a line: Wnt pathway potentiators raising nuclear beta-catenin – imaging, WNT3A-conditioned medium, mouse C2C12, NPC library, primary screen (AID 1117326; in the data active = nuclear beta-catenin stimulation mostly above about 4.2%, no sharp cut-off; inactive = mostly below about 10%). The settings on record: stronger effect = higher value.
Setting [19] is: measured here: epithelial PC-3E GFP cell survival.
Setting [20] is: measured here: mesenchymal TEM4-18 mCherry cell survival.
[21] abbreviates: MELAS cybrid survival, CellTiter-Glo 48 h, stronger effect = higher value.
Setting [22] is: Rieske KO mouse fibroblast survival, CellTiter-Glo 72 h.

Sequence of 6-phosphogluconate dehydrogenase, decarboxylating (Homo sapiens) (P52209 whole entry, looked up): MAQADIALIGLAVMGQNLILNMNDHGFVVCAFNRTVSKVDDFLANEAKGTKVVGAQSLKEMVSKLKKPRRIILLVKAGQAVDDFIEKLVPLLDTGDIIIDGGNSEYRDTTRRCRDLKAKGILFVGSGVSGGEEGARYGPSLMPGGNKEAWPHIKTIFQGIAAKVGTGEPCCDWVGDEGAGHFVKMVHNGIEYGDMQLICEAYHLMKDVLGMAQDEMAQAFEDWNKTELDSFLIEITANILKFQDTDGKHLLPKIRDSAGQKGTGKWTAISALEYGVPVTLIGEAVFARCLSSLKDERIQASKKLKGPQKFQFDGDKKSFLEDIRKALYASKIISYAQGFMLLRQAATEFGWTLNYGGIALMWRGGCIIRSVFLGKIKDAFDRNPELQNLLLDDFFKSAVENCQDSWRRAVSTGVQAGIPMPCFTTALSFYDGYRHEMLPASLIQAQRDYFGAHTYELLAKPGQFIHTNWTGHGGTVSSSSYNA
Sequence of Mitogen-activated protein kinase 7 (Homo sapiens) (Q13164 whole entry, looked up, the tested form may be a part): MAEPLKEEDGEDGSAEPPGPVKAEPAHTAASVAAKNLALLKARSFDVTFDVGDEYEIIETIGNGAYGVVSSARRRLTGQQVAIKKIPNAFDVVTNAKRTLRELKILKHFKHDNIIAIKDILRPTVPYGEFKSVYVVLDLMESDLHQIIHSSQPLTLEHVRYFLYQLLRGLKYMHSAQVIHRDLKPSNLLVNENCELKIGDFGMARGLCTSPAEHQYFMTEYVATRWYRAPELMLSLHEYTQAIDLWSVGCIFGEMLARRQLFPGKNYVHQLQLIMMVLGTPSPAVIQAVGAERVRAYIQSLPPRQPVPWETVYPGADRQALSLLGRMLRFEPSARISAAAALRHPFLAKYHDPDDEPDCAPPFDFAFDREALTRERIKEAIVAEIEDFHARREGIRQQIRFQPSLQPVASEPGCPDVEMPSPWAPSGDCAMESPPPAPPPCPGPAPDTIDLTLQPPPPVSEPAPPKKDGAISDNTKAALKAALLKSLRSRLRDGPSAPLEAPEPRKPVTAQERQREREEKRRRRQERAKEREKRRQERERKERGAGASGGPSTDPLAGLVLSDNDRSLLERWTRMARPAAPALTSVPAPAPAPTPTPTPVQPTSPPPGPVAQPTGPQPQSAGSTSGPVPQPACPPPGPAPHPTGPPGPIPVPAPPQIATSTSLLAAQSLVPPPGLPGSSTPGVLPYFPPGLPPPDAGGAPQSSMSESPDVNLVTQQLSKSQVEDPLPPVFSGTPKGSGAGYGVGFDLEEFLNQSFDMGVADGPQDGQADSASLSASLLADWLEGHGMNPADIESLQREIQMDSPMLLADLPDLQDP
Sequence of NAD(+) hydrolase SARM1 (Homo sapiens) (Q6SZW1 whole entry, looked up, the tested form may be a part): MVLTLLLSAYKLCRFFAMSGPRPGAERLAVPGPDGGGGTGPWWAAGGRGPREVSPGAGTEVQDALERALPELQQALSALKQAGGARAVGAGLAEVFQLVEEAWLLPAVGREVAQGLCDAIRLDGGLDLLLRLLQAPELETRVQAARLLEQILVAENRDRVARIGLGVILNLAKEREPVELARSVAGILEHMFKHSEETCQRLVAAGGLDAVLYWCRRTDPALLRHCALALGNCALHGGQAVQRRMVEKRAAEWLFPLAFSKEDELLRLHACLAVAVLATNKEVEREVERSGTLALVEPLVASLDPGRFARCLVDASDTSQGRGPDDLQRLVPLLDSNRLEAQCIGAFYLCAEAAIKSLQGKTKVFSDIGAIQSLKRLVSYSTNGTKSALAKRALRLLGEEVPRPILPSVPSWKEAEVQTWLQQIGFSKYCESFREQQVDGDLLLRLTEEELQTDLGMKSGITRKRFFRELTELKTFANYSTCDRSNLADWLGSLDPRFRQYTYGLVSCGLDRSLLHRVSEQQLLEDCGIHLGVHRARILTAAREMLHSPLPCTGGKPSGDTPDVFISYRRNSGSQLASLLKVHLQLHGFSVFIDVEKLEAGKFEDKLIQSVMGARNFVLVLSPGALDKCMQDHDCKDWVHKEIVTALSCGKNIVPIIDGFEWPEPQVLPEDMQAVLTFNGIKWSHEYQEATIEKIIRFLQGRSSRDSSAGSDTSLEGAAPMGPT

The inhibition is the drop in the measured response relative to a control, in per cent. `CCCC(=O)Nc1ccc(OCC(O)CNC(C)C)c(C(C)=O)c1` (stereo not drawn): the survival in experiment [1] was 12.1 (inactive). The insulin secretion stimulation in [2] was 0.7% (inactive). Besides, the viability decrease in experiment [3] is -32% (inactive). In experiment [4], the tube area decrease is 13.3% (inactive). In experiment [5], the GLP1 secretion stimulation was 0.9% (inactive). Moreover, the inhibition of viability in experiment [6] is 2.87% (inactive). Further, the values for the viability decrease (inhibition) in [7] and in experiment [8] were 15.1% (inactive) and -8.8% (inactive), respectively. In addition, the inhibition in [9] is 5.09% (inactive). For the same compound, the mean signal in experiment [10] was 238 (inactive). Also, the red/green cell ratio (normalised) in experiment [11] was 0.87 (inactive). Further, the normalised cell number stood at 1.07 in experiment [11] (setting [19]) and 0.93 in experiment [11] (setting [20]). Moreover, the z-score in experiment [12] (setting [21]) is -0.162 (inactive) and 0.587 (inactive); in experiment [12] (setting [22]), -0.138 and 0.913; in [15], 1.51 (inactive). The remaining NAD in experiment [13] is 10 nM (inactive). Further, the luciferase signal in experiment [14] is 60 AU (inactive).
As for `O=C(O)CCc1nc(-c2ccccc2)c(-c2ccccc2)o1`, the survival in experiment [1] was 5.67 (inactive). In addition, the fluorescence ratio (interference) in [16] is 1 (inactive). The insulin secretion stimulation in experiment [2] is 1.3% (inactive). Moreover, the viability decrease in experiment [3] is -61.8% (inactive). In addition, the tube area decrease in [4] was -17.6% (inactive). For the same compound, the GLP1 secretion stimulation in experiment [5] was 2.2% (inactive). In experiment [6], the inhibition of viability was 9.15% (inactive). Moreover, the values for the viability decrease (inhibition) in experiment [7] and in experiment [8] were 8.7% (inactive) and -5.7% (inactive), respectively. In addition, the inhibition in experiment [9] was -3.27% (inactive). In addition, the mean signal in [10] is 247 (inactive). Also, the red/green cell ratio (normalised) in experiment [11] was 1.03 (inactive). Besides, the normalised cell number came to 1.14 in [11] (setting [19]) and 1.18 in [11] (setting [20]). The compound was classed as inactive in experiment [17]. The z-score is -0.226 (inactive) and -0.656 (inactive) in experiment [12] (setting [21]); -0.145 and -0.466 in [12] (setting [22]); 0.9 (inactive) and 1.19 (inactive) in experiment [15]. Further, the remaining NAD in experiment [13] is 10 nM (inactive). In addition, the luciferase signal in [14] was 44 AU (inactive).
On to `CC(C)(C)NC(=O)[C@@H]1C[C@@H]2CCCC[C@H]2CN1C[C@@H](O)[C@H](Cc1ccccc1)NC(=O)[C@H](CC(N)=O)NC(=O)c1ccc2ccccc2n1`, for which the insulin secretion stimulation in [2] was 1.9% (inactive). For the same compound, the viability decrease in experiment [3] was 45.8% (inactive). In addition, the tube area decrease in [4] is 29.6% (inactive). Also, in [5], the GLP1 secretion stimulation was -3.7% (inactive). For the same compound, in [6], the inhibition of viability is 74% (active). Also, the viability decrease (inhibition) in [7] was 92.3% (active); in experiment [8], 88.3% (active).
Turning to `Cc1cc(NS(=O)(=O)c2ccc(N)cc2)no1`, in experiment [1], the survival was 30.6 (inactive). In addition, in experiment [2], the insulin secretion stimulation was -2.1% (inactive). In [3], the viability decrease was 1.7% (inactive). The tube area decrease in [4] was 1.9% (inactive). Besides, in experiment [5], the GLP1 secretion stimulation was 1.9% (inactive). In addition, the inhibition of viability in [6] is -6.5% (inactive). Further, the viability decrease (inhibition) in experiment [7] was -7.9% (inactive); in [8], 3.95% (inactive). Moreover, the inhibition in experiment [9] was 11.1% (inactive). Besides, the mean signal in experiment [10] was 252 (inactive). Further, in experiment [11], the red/green cell ratio (normalised) was 1.25 (inactive). The normalised cell number in experiment [11] (setting [19]) was determined as 1.05; in experiment [11] (setting [20]), 1.32. The z-score is -0.296 (inactive) and -0.181 (inactive) in [12] (setting [21]); -0.35 and -0.048 in experiment [12] (setting [22]); 0.255 (inactive) in experiment [15]. Besides, the remaining NAD in experiment [13] was 10 nM (inactive). Besides, the luciferase signal in experiment [14] was 64 AU (inactive).
For `NC(=O)c1cccnc1`, the nuclear beta-catenin stimulation was 0.1% (inactive) in [18] (at 10 µM) and 7.7% in experiment [18] (stimulation, at 2 µM). In addition, the viability decrease in [3] is 7% (inactive). In addition, in [4], the tube area decrease is -7.9% (inactive). The inhibition of viability in experiment [6] was 11.2% (inactive). Also, the viability decrease (inhibition) in experiment [7] was 1.3% (inactive); in experiment [8], 4.3% (inactive). In addition, the mean signal in experiment [10] was 256 (inactive). In experiment [11], the red/green cell ratio (normalised) was 1.14 (inactive). Further, the values for the normalised cell number in [11] (setting [19]) and in [11] (setting [20]) were 1.05 and 1.2, respectively. The z-score in experiment [12] (setting [21]) is -0.258 (inactive) and -0.151 (inactive) and -0.172 (inactive); in experiment [12] (setting [22]), 0.704 and -0.543 and -0.673; in [15], 0.75 (inactive) and 0.635 (inactive). For the same compound, the luciferase signal in experiment [14] was 32 AU (inactive).
